aSyn 5UTR act – Activators working through SNCA 5'UTR binding (MLPCN). activity score, % (tested at 7.5 µM), hits read low. AID 1814. alpha-synuclein 5'UTR reporter, activators screen. 300,000 compounds, 7.1% hits; in the data active means activity score below about -60%
Of the large screens only hits and unclear results are named; the others gave an inactive call. Not all results are given here.

CCOC(=O)Nc1ccc2c(C)cc(=O)oc2c1	aSyn 5UTR act -178
C(#Cc1ccccc1)Cn1nnc2ccccc21	aSyn 5UTR act -98
NNc1nc(-c2ccccc2Cl)nc2sc3c(c12)CCCC3	aSyn 5UTR act -200
Nc1ccc(Cc2nc3c(ccc4ccccc43)[nH]2)cc1	aSyn 5UTR act -171.2
COc1ccccc1Nc1nc(C)cs1	aSyn 5UTR act -106
CCC(=O)CCC(=O)c1ccc2ccccc2c1	aSyn 5UTR act -92
O=C(CC(=O)c1ccccc1)Nc1ccccc1C(F)(F)F	aSyn 5UTR act -63
CCOc1ccc(C(=O)c2cccs2)cc1	aSyn 5UTR act -182
Cc1cccc(NC(=O)c2onc3c2CCCC3)n1	none
CC1=C/C(=C\C=C(C#N)C#N)N(C)c2ccccc21	aSyn 5UTR act -102
CC1Oc2ccccc2C=C1/C=N/Nc1ccc(C(=O)O)cc1 (stereo not given)	aSyn 5UTR act -95
O=C(/C=C/c1ccc(-c2ccc(F)cc2)o1)N1CCCC1	aSyn 5UTR act -127
O=C(Oc1c(CN2CCOCC2)cc(Cl)c2cccnc12)c1ccccc1Cl	none
N/C(=N\OC(=O)COc1ccccc1)c1ccncc1	aSyn 5UTR act -82.3
CCN(CC)c1ccc(/C=N/NC(=O)C2CC2)cc1	aSyn 5UTR act -62
COc1ccc(-c2csc(NC(=O)CC(C)C)n2)cc1	aSyn 5UTR act -128
O=C(NC(=S)Nc1ccccc1)c1ccc(-c2ccccc2)cc1	aSyn 5UTR act -102
c1ccc(-c2nnc(-c3ccccc3)o2)cc1	aSyn 5UTR act -96
O=C(/C=C/c1ccco1)Nc1ccc2c(c1)OCO2	aSyn 5UTR act -187.7
Cc1c(C(=O)/C=C/c2cccs2)oc2ccc(F)cc12	aSyn 5UTR act -202
CC(=O)C(C)Oc1ccc2c3c(c(=O)oc2c1)CCCCC3 (stereo not given)	aSyn 5UTR act -109
Oc1ccc2ccccc2c1C=Nc1ccccc1-c1nc2ccccc2[nH]1	aSyn 5UTR act -79.1
COc1cccc(OCc2cc(C(=O)N(C)Cc3nc(C)cs3)no2)c1	aSyn 5UTR act -112.5
O=C(Nc1ccc(F)cc1F)c1ccc2ncsc2c1	aSyn 5UTR act -120
O=C(O)COc1ccc(-c2nccc(-c3ccccn3)n2)cc1	none
CSc1nc(-c2ccc(N(C)C)cc2)c(C#N)c(=O)n1C	aSyn 5UTR act -71.9
O=C(O)c1ccc(N/N=C/c2ccc(-c3ccccc3)cc2)cc1	aSyn 5UTR act -78.0
CN(C)c1ccc(NC(=O)C2C3C=CC(C3)C2C(=O)O)cc1 (stereo not given)	aSyn 5UTR act -73
Cc1sc(NC(=O)C2CCCCC2)c(C#N)c1-c1ccccc1	aSyn 5UTR act -237
COC(=O)c1ccc(C(=O)OC)c(NC(=O)Nc2ccc3c(c2)OCO3)c1	aSyn 5UTR act -124
O=C(Nc1cccc([N+](=O)[O-])c1)c1ccc2ccccc2c1O	aSyn 5UTR act -127.7
O=c1c(Cl)c(Nc2cccc(Cl)c2)cnn1-c1nc2ccccc2s1	aSyn 5UTR act -78
COc1cc(C(=O)N=c2sc3ccccc3n2C)cc(OC)c1OC	aSyn 5UTR act -103
COc1ccc(C(NC(C)=O)c2ccc3cccnc3c2O)c(OC)c1 (stereo not given)	none
N/C(=N\OC(=O)c1ccccc1)c1cccnc1	aSyn 5UTR act -128
CN1N=C(C(=O)Nc2ccc3c(c2)CCC3)CCC1=O	aSyn 5UTR act -140.4
N/C(=N\OC(=O)CSc1ccccc1)c1ccncc1	aSyn 5UTR act -90.7
CCN(CC)Cc1c(O)ccc2cc(-c3nc4ccccc4n3C)c(=O)oc12	aSyn 5UTR act -74
C/C(=N\Nc1nc2ccc(Cl)cc2o1)c1ccccc1	aSyn 5UTR act -66.0
CC1CN(C(=O)c2ccc(COc3ccc(C(C)C)cc3)o2)CC(C)O1 (stereo not given)	aSyn 5UTR act -110.2
Cc1nc2cc(NC(=O)CCS(=O)(=O)c3ccccc3)ccc2s1	aSyn 5UTR act -172.3
COc1ccc(-c2cc(C(F)(F)F)nc(S(C)(=O)=O)n2)cc1	aSyn 5UTR act -102.8
O=S(=O)(c1ccc(Cl)cc1)N1CCC(c2nc3ccccc3[nH]2)CC1	none
NNC(=O)c1cc2cc3ccccc3nc2s1	aSyn 5UTR act -94
c1ccc(-n2ncc3c(N4CCC5(CC4)OCCO5)ncnc32)cc1	aSyn 5UTR act -223
CCCCNC(=O)CSc1nc2ccc(N3CCOCC3)cc2c(=O)n1CCc1ccccc1	aSyn 5UTR act -92
Cc1nc(NC(=O)c2cnccn2)ccc1Br	aSyn 5UTR act -101
O=Cc1c(NCc2ccco2)nc2ccccn2c1=O	aSyn 5UTR act -89
Cc1ccc(/C(O)=C2\C(=O)C(=O)N(Cc3cccnc3)C2c2ccccc2[N+](=O)[O-])cc1 (stereo not given)	aSyn 5UTR act -99
O=[N+]([O-])c1cccc2ccc(/C=C/c3ccc(C(F)(F)F)cc3)nc12	aSyn 5UTR act -94.0
Nc1ccc2nc(-c3cc(Cl)c(N)c(Cl)c3)[nH]c2c1	aSyn 5UTR act -279.5
CN(C)C(=O)c1cc(C(=O)c2ccc(Cl)cc2Cl)c[nH]1	aSyn 5UTR act -94
Cc1cc(NC(=S)Nc2ccc(C)c(Cl)c2)n[nH]1	aSyn 5UTR act -110
Cc1cc(OCC(=O)N2CCOCC2)ccc1[N+](=O)[O-]	aSyn 5UTR act -76
CC(=O)N(C1=C(N)C(=O)c2ccccc2C1=O)c1ccccc1	none

Screens (PubChem BioAssay)
